{"source": "PubChem BioAssay (NCATS)", "note": "Records with an inconclusive call do not appear. The source made the active and inactive calls. Calls come from the whole dose curve."}
{"assay": "Primary qHTS to identify inhibitors of SARS-CoV-2 cell entry (AID 1645846); note: nearly all actives have a fitted effect of over 45% in size", "conditions": "SARS-CoV-2 pseudovirus cell entry assay, luminescence; activity change, negative = inhibition: at 57.1 µM (top of the series) unless noted", "procedure,_shortened": "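Data are normalized to wells receiving SARS-CoV-2-S pseudoparticles and those given bald particles. Entry signal was luciferase luminescence in stable hACE2 Expi293F cells, 48 hr post-infection, after 1 hr compound pretreatment.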"}
{"molecule": "CN1CCc2nc(C(=O)N[C@@H]3C[C@@H](C(=O)N(C)C)CC[C@@H]3NC(=O)C(=O)Nc3ccc(Cl)cn3)sc2C1", "activity change, negative = inhibition": "-19.9%"}
{"molecule": "NCCCC[C@H](NC(=O)[C@@H]1CCCN1C(=O)[C@@H]1CSSC[C@H](N)C(=O)N[C@@H](Cc2ccc(O)cc2)C(=O)N[C@@H](Cc2ccccc2)C(=O)N[C@@H](CCC(N)=O)C(=O)N[C@@H](CC(N)=O)C(=O)N1)C(=O)NCC(N)=O", "activity change, negative = inhibition": "-25.1%"}
{"molecule": "C[C@@H](O)[C@H]1C(=O)N2C(C(=O)O)=C(S[C@@H]3CN[C@H](C(=O)Nc4cccc(C(=O)O)c4)C3)[C@H](C)[C@H]12", "activity change, negative = inhibition": "0.84%"}
{"molecule": "CO[C@H]1/C=C\\O[C@@]2(C)Oc3c(C)c(O)c4c(O)c(c(/C=N/N5CCN(C6CCCC6)CC5)c(O)c4c3C2=O)NC(=O)/C(C)=C\\C=C/[C@H](C)[C@H](O)[C@@H](C)[C@@H](O)[C@@H](C)[C@H](OC(C)=O)[C@@H]1C", "Potency": "inactive"}
{"molecule": "O=C(O)[C@@H]1CCCN1", "Potency": "inactive"}
{"molecule": "O[C@@H]1[C@@H](O)[C@@H](O)OC[C@@H]1O", "activity change, negative = inhibition": "-10.9% [at 171 µM]"}
{"molecule": "CCCCCCCCCCCCCC(=O)OCC(COP(=O)([O-])OCC[N+](C)(C)C)OC(=O)CCCCCCCCCCCCC", "note": "(configuration not stated)", "activity change, negative = inhibition": "-12.7%"}
